Results reported in the supplement of paper PMC4723716.
The full ranking holds about 3,600 compounds; the median of “viability index relative to DMSO control” is about 0.81, and the lowest 2% start at about 0.13. The sample holds the lowest values, similar compounds and a random draw of the others, so the mix is not that of the screen.

system: Plasmodium falciparum NF54 stage V gametocytes; assay: viability index relative to DMSO control (fraction); higher = less gametocyte killing; details: 1.25 µM, incubation time: 72 h
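Further: Saponin-lysis sexual stage assay in serum-free medium: MitoTracker Red CMXRos staining plus saponin, high-content imaging, particle count per well divided by plate mean of DMSO wells.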

Q: Which viability index does the source give for `CCN(CC)S(=O)(=O)c1cc(C(=O)O)ccc1Cl` here?
A: 0.971

Q: Which viability index does the source give for `CCC(=O)NC(c1cccc([N+](=O)[O-])c1)c1ccc2cccnc2c1O` (stereo unspecified) here?
A: 1.12

Q: For `CC(=O)N(C1=C(N2CCOCC2)C(=O)c2ccccc2C1=O)c1ccc(I)cc1`, which viability index is on record?
A: 0.14

Q: How did the viability index turn out when `Cc1ccc(CN2C(=O)C(O)(CC(=O)c3ccccc3)c3ccccc32)cc1` (stereo unspecified) was run?
A: 0.914

Q: Which viability index does the source give for `C=CCSc1nnc2c(n1)[nH]c1ccc(OCC)cc12` here?
A: 0.656

Q: Which viability index does the source give for `CC(NCCN1CCNCC1)c1cc(C(C)(C)C)cc2c1CCC2(C)C` (stereo unspecified) here?
A: 0.104

Q: `CCCCNC(=O)c1nn(-c2ccc(OC)cc2)c(=O)c2ccccc12` was tested. Which viability index did it give?
A: 0.946

Q: Which viability index does the source give for `COc1ccc(C(OCCS(=O)(=O)CCO)(c2ccccc2)c2ccc(OC)cc2)cc1` here?
A: 0.0248

Q: For `CC1=C(C(=O)OC2CCCCC2)C(c2ccc(F)c(F)c2)C2=C(CCCC2=O)N1` (stereo unspecified), which viability index is on record?
A: 0.855

Q: For `O=C1C(Sc2nc[nH]n2)=CC(=NS(=O)(=O)c2cccs2)c2ccccc21`, which viability index is on record?
A: 0.707

Q: Which viability index does the source give for `Oc1c(CN2CCN(Cc3ccc4cccnc4c3O)CC2)ccc2cccnc12` here?
A: 0.601

Q: How did the viability index turn out when `COc1ccc(-c2c[n+](CC(=O)c3cccc(OC)c3)c3n2CCC3)cc1` was run?
A: 0.74

Q: `CCC(CC)=NNC(=O)C(=O)NC1CCCCC1` was tested. Which viability index did it give?
A: 1.13

Q: For `Brc1ccc2[nH]c3nc4ccccc4nc3c2c1`, which viability index is on record?
A: 0.699

Q: Which viability index does the source give for `COC(=O)c1c(NC(=O)c2ccc(S(=O)(=O)N3CCOCC3)cc2)sc2c1CCN(C(C)=O)C2` here?
A: 0.76

Q: `COc1ccc(Nc2nc(N3CCCC3)c3ccccc3n2)cc1` was tested. Which viability index did it give?
A: 0.74

Q: For `Cc1nc2c(C)cccc2c(O)c1CC=C(Cl)Cl`, which viability index is on record?
A: 0.759

Q: For `CC(=O)N(Cc1ccc(F)cc1)C1=C(NCCc2ccccc2)C(=O)c2ccccc2C1=O`, which viability index is on record?
A: 0.0184

Q: How did the viability index turn out when `O=C(CNCCc1ccccc1)NC(c1ccccc1)c1ccccc1` was run?
A: 0.761

Q: Which viability index does the source give for `COc1ccc(NC(=O)C2c3ccccc3C(=O)N(CC(C)C)C2c2cccs2)cc1OC` (stereo unspecified) here?
A: 0.0723

Q: For `CCOC(=O)c1c(C)oc2c1C(=O)c1ccccc1C2=O`, which viability index is on record?
A: 0.902

Q: With `S=C(NN=Cc1ccccn1)NC1CC2CC1C1C=CCC21` (stereo unspecified) as the compound, how does the viability index read?
A: 0.397

Q: Which viability index does the source give for `COc1ccc(NC(=O)NCc2cccn2Cc2ccc(F)cc2)cc1OC` here?
A: 0.952

Q: Which viability index does the source give for `CC(Cc1ccsc1)Nc1nc2nonc2nc1N(C)C` (stereo unspecified) here?
A: 0.853

Q: Which viability index does the source give for `Fc1cccc2sc(Nc3nc(-c4ccccn4)cs3)nc12` here?
A: 0.322

Q: For `COc1ccc(S(=O)(=O)N=C2C=C(Nc3ccccc3OC)C(=O)c3ccccc32)cc1`, which viability index is on record?
A: 0.0579

Q: For `CCC(=O)NCc1nnc(SCc2cccc(C(F)(F)F)c2)n1-c1cccc(OC)c1`, which viability index is on record?
A: 0.865

Q: `S=C(NN=Cc1ccccn1)NC1CC2C=CC1C2` (stereo unspecified) was tested. Which viability index did it give?
A: 0.0456

Q: `COc1cccc(OC)c1C(=O)Nc1cc(C(F)(F)F)ccc1Cl` was tested. Which viability index did it give?
A: 0.971

Q: With `CCOc1ccccc1NC(=O)Cn1c(=O)n(Cc2ccccc2)c(=O)c2c(C)c(C(=O)N(C)C)sc21` as the compound, how does the viability index read?
A: 0.83

Q: How did the viability index turn out when `CC(C=NNC(N)=S)=NNC(N)=S` was run?
A: 0.131

Q: How did the viability index turn out when `N=c1c2c(n(Cc3ccccc3)c3c1CCC3)CCC2` was run?
A: 0.87

Q: For `CNC1=C(N(Cc2ccc(Cl)c(Cl)c2)C(C)=O)C(=O)c2ccccc2C1=O`, which viability index is on record?
A: 0

Q: For `CC(=O)N(C1=C(N2CCCCC2)C(=O)c2ccccc2C1=O)c1ccc(F)cc1`, which viability index is on record?
A: 0.721

Q: With `Cc1oc2c(c1C(=O)NCCCn1ccnc1)C(=O)c1ccccc1C2=O` as the compound, how does the viability index read?
A: 0.0826

Q: With `CCOc1ccc2[nH]c(=O)c(CN(CCCN3CCOCC3)C(=S)NCCCN(CC)CC)cc2c1` as the compound, how does the viability index read?
A: 0.814

Q: With `COc1ccc(NC(=O)c2cnn(-c3ccccc3)c2NC(=O)c2ccco2)cc1` as the compound, how does the viability index read?
A: 0.846

Q: With `CC(C)CN1C(=O)c2ccccc2C(C(=O)Nc2cccc(Cl)c2)C1c1cccs1` (stereo unspecified) as the compound, how does the viability index read?
A: 0.209

Q: Which viability index does the source give for `CCCN(CCC)CC(O)COc1ccccc1C(=O)Nc1ccccc1` (stereo unspecified) here?
A: 0.65

Q: With `Cc1cccc(-c2nc3cc(NC(=O)c4ccc([N+](=O)[O-])o4)ccc3o2)c1` as the compound, how does the viability index read?
A: 0.0679

Q: How did the viability index turn out when `CCN1CCC(NC2CCCc3c2[nH]c2ccc([N+](=O)[O-])cc32)CC1` (stereo unspecified) was run?
A: 1.07

Q: `O=C(Nc1ccc2oc(-c3cccc4ccccc34)nc2c1)c1ccc([N+](=O)[O-])o1` was tested. Which viability index did it give?
A: 0.0679

Q: For `Cc1c(CN2CCC(N3CCC(C(=O)NC4CC4)CC3)CC2)[nH]c2c(Cl)cccc12`, which viability index is on record?
A: 0.865

Q: How did the viability index turn out when `O=C(c1cc2n(n1)C(C(F)(F)F)CC(c1ccc3c(c1)OCO3)N2)N1CCN(C(c2ccccc2)c2ccccc2)CC1` (stereo unspecified) was run?
A: 0.682

Q: `CCN(CC)c1ccc(N=Cc2ccc(Sc3nc4ccccc4s3)o2)cc1` was tested. Which viability index did it give?
A: 1.17

Q: Which viability index does the source give for `COc1cccc(OC)c1C(=O)Oc1cccc2ccc(C)nc12` here?
A: 0.706

Q: With `CCCOC(=O)C1=C(C)NC2=C(C(=O)CC(c3ccc(OC)c(OC)c3)C2)C1c1cccc(Br)c1` (stereo unspecified) as the compound, how does the viability index read?
A: 0.83

Q: For `COc1cnc(-c2ccccn2)nc1NC(C)C`, which viability index is on record?
A: 0.0307

Q: For `CC(NC(=O)C(=O)N1CCCCC1)C(c1cccs1)N1CCOCC1` (stereo unspecified), which viability index is on record?
A: 0.787

Q: How did the viability index turn out when `O=[N+]([O-])c1ccc(N2CCCN(C(=S)Nc3ccc(F)cc3Br)CC2)nc1` was run?
A: 0.261

Q: For `COc1ccc2c(c1)OC(O)(C(F)(F)C(F)(F)F)CC2=O` (stereo unspecified), which viability index is on record?
A: 0.6

Q: `O=[N+]([O-])c1cc(C(F)(F)F)cc([N+](=O)[O-])c1Sc1cccc2cccnc12` was tested. Which viability index did it give?
A: 0.0789

Q: How did the viability index turn out when `COc1cc2c(cc1OC)C(COc1ccc(F)cc1)N(C(=O)c1ccc(OC(C)C)cc1)CC2` (stereo unspecified) was run?
A: 0.66

Q: For `Cc1ccc(NC(=O)c2ccc(NCCCN3CCCCCC3)c([N+](=O)[O-])c2)cc1F`, which viability index is on record?
A: 1.51

Q: Which viability index does the source give for `CCOC(=O)c1nnn(-c2nonc2N)c1-c1ccc(Br)cc1` here?
A: 0.676

Q: For `O=C1CC(c2cccc([N+](=O)[O-])c2)c2cc3c(cc2N1)OCO3` (stereo unspecified), which viability index is on record?
A: 0.839

Q: How did the viability index turn out when `c1ccc(CNc2nc(-c3ccccn3)nnc2-c2ccccc2)cc1` was run?
A: 0.374

Q: With `CCOC(=O)c1c(-c2ccccc2)oc2c1C(=O)c1ccccc1C2=O` as the compound, how does the viability index read?
A: 0.461

Q: Which viability index does the source give for `O=C1C(Nc2ccc(O)cc2)=CC(=NS(=O)(=O)c2cccs2)c2ccccc21` here?
A: 0.306

Q: Which viability index does the source give for `Cc1cc(NCCCN(C)C)c2ccccc2n1` here?
A: 0.888

Q: Which viability index does the source give for `CCOC(=O)C1=C(C)NC2=C(C(=O)CC(c3ccc(OC)c(OC)c3)C2)C1c1ccccc1OC` (stereo unspecified) here?
A: 0.68
